Screen size: about 93,000 compounds; about 500 (0.54%) were called active.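 The calls were made as follows: active = primary inhibition of 50% or more at 10 µM, then 40% or more on retest; inactive = the rest.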 This excerpt belongs to a sample that is enriched for actives.
The molecules below were run against Integrin beta-2 (Homo sapiens) + Integrin alpha-M (Homo sapiens) (UniProt P05107+P11215) (assay: antagonists of integrin CD11b/CD18-fibrinogen binding – K562 cells, luminescence, primary screen (AID 1497)). Conditions: K562 CD11b/CD18 adhesion to fibrinogen, ATPlite luminescence; at 10 µM; stronger effect = higher value; Mn2+ added to activate the integrin.
Sequence of Integrin beta-2 (Homo sapiens) + Integrin alpha-M (Homo sapiens) (P05107 whole entry, looked up, other chains not shown): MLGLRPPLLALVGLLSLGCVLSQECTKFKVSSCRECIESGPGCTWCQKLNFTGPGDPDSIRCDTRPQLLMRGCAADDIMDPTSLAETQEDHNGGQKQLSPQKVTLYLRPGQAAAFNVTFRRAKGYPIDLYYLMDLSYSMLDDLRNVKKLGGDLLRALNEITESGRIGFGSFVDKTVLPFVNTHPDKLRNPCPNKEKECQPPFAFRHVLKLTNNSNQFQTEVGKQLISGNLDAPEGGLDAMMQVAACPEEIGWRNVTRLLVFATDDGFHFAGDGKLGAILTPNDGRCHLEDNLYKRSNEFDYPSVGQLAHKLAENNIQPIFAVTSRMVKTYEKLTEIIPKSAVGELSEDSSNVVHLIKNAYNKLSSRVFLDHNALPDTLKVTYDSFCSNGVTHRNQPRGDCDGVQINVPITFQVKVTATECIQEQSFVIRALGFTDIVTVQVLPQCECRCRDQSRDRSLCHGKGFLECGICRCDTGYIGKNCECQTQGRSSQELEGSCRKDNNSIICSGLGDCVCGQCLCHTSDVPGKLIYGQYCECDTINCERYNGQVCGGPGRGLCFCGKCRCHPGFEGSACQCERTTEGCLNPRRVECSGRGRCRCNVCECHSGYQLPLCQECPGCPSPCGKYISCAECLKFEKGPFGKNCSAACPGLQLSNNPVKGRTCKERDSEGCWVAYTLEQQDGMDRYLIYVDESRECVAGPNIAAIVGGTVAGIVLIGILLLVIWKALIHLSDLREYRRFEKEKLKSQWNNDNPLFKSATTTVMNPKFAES

inhibition, inactive:
COc1ccc(Br)cc1CN(C)CC(=O)Nc1cc([N+](=O)[O-])ccc1OC 33.8%, CC(C)(C)OC(=O)N/N=C/c1ccc(C(=O)O)cc1 -1.8%, Oc1c(Br)cccc1/C=N/Nc1c(F)c(F)c(F)c(F)c1F 99.8%, CCCC/C(C)=N/NC(=O)NC1CCCCC1 5.3%, CCC(=O)Nc1ccc2c(c1)nc(CCN1CCN(C)CC1)n2C 3.3%, O=C(NCCN1CCOCC1)c1cc(Sc2cccc(Cl)c2)nc2ccccc12 4.4%, Nc1nnc(SCC(=O)Nc2ccc3nc(SCC(=O)Nc4ccccc4)sc3c2)s1 74%, Cc1ccc(/C=N/NC(=O)CNC(=O)COc2ccccc2)o1 -10.5%, Cc1ccc(NC(=O)CC2C(=O)N(Cc3ccccc3)C(=S)N2NC(=O)c2cccc(F)c2)c(C)c1 (stereo not given) 1.5%, O=c1oc2cc(O)ccc2cc1-c1ccc(F)cc1 -2.5%, Cc1nn(-c2ccccc2)c(C)c1/C=C/C(=O)OC(C)C(N)=O (stereo not given) -9.1%, CCN1CCCC1CNc1ncnc2c1[nH]c1ccc(F)cc12 (stereo not given) -18.1%, Cc1nc(NC(=O)c2cccc(Cl)c2)sc1-c1csc(Nc2cccc(Cl)c2)n1 -4%, Cc1cc(C)c(NC(=O)c2oc3ccccc3c2COc2ccccc2)c(C)c1 -5.4%, COC(=O)c1ccccc1NC(=O)c1ccccc1NS(C)(=O)=O -14.9%, C=CCn1c(SCC(N)=O)nnc1-c1cc2c(s1)CCC(CC)C2 (stereo not given) 18.8%, CCOc1ccc(S(=O)(=O)N/N=C(\C)c2ccc(Cl)c(Cl)c2Cl)cc1 8.2%, CC1(c2cccc([N+](=O)[O-])c2)CC(C)(C)N(C(=O)c2ccccc2)c2ccccc21 (stereo not given) 12.3%, COc1cc(OC)c(C(=O)OC(C)C(=O)Nc2cc(C(F)(F)F)ccc2Cl)cc1OC (stereo not given) 26.7%, CCCCCC(=O)Nc1ccc2oc(-c3ccncc3)nc2c1 -1.9%, Cc1ccc(C)c(NC(CC(=O)c2ccccc2)C(=O)OCC(=O)c2cccs2)c1 (stereo not given) 2.1%, Cc1nnc(NC(=O)Nc2ccc(Cl)c(Cl)c2)s1 37%, COc1cccc(N(C(=O)C2COc3ccccc3O2)C(C(=O)NC2CCCCC2)c2ccc(O)cc2)c1 (stereo not given) -5%, Cc1cc2oc(=O)cc(CN3CCN(S(=O)(=O)c4cccs4)CC3)c2cc1C(C)C 22.2%, C/C(=N\NC(=O)c1cc2c(s1)CCC(C)C2)c1cccnc1 (stereo not given) 1.2%, CCCc1c(C)nc2c(Br)cccc2c1Cl 13.2%, Cc1cccc(NC(=O)c2ccccc2NC(=O)C(C)(C)C)n1 -2%, COc1ccc(CCNc2cc(C)nc3c(-c4ccc(Cl)cc4)c(C)nn23)cc1OC 2.7%, Cc1nn(CCOc2ccccc2)c(=O)n1-c1ccccc1F -0.4%, CCOCCCNC(=O)C(=O)NCCCOCC -3%, Cc1c(Br)c([N+](=O)[O-])nn1CC(=O)Nc1sc2c(c1C(=O)OC(C)C)CCC(C)C2 (stereo not given) -9.3%, Cc1cc[n+](-c2[nH]c(=O)sc2/C=N/NC(=O)c2ccccc2[O-])cc1C -4.4%, O=C(CSc1ccc2nnc(-c3ccccc3)n2n1)N1CCCc2ccccc21 29.7%, CCC(=O)NC(Nc1nc2ccc(C)cc2s1)(C(=O)OC)C(F)(F)F (stereo not given) -4.9%, CCCCCCCCC(=O)NCCOc1ccccc1 2.8%, CCOC(=O)c1c(NC(=O)C2CCN(S(=O)(=O)c3ccc(Cl)cc3)CC2)sc2c1CCCC2 -25.4%, Cc1ccc(Nc2nc(-c3sc(NC(=O)c4ccccc4)nc3C)cs2)cc1 16.8%, CCOc1cccc(C(=O)Nc2cccnc2)c1 -2.2%, CCN(C(=O)COC(=O)c1c(NC(C)=O)sc(C)c1C)C1CCS(=O)(=O)C1 (stereo not given) 25.9%, CCc1c(C)sc(NC(=O)c2ccc(Br)o2)c1C(=O)OC 6.5%, COCCOCCn1cnc2ccccc21 2.3%, COCCn1c(=NC(=O)c2ccccc2[N+](=O)[O-])sc2cc(S(C)(=O)=O)ccc21 25.4%, CCn1c2ccccc2c2cc(NC(=O)COC(=O)c3ccccc3Br)ccc21 2.2%, CC(C)(C)NC(=O)COC(=O)c1cc(Br)ccc1Cl 12.8%, C/C(=N\NS(=O)(=O)c1ccc(Cl)cc1)c1ccc(NC(=O)c2ccco2)cc1 -3.6%, COc1ccc([N+](=O)[O-])cc1NC(=O)C(C)OC(=O)C1c2ccccc2Oc2ccccc21 (stereo not given) 26.5%, N/C(=N\OC(=O)Nc1ccc(Cl)c(Cl)c1)c1ncc(C(F)(F)F)cc1Cl -4.4%, COc1ccc2nc(SCc3ccccc3)nc(C)c2c1 1.5%, CCOc1cc(CNCc2ccccn2)ccc1OCC(=O)NC(C)(C)C 7.5%, COc1ccc(Cl)cc1NC(=O)[C@@H]1CCCN1C(=O)c1cccs1 -14.3%, O=c1c(Cl)c(NCc2ccc(F)cc2Cl)cnn1C12CC3CC(CC(C3)C1)C2 -4%, Cc1cc(C)c(NC(=S)N2CCCC2C(=O)O)c(C)c1 (stereo not given) -8.3%, CCCN1CNC(=S)N(CCc2ccccc2)C1 -28.3%, O=C1NC(c2ccc(-c3ccccc3[N+](=O)[O-])o2)C(C(=O)c2ccc(Cl)cc2)C(O)(C(F)(F)F)N1 (stereo not given) 13.3%, Cc1ccc(-c2cc(N)on2)cc1 -5.1%, Cc1ccc(N/N=C2\COC(C)(C)CC2=O)cc1 4.6%, Nc1nc(CC(=O)CSc2ccc(Cl)cc2)nc(Nc2ccc(F)cc2)n1 -3.1%, N#C/C(=C(/O)COC(=O)COc1ccc(Cl)cc1)c1nc2ccccc2[nH]1 1.5%, Cc1ccc(C)c(NC(=O)C(OC(=O)c2ccc(C)s2)c2ccccc2)c1 (stereo not given) 16.7%, Cc1[nH]n(-c2cccc(Cl)c2)c(=O)c1/C=N/n1c(C)nc2ccccc2c1=O 16.1%, COc1ccc(C2Nc3ccccc3C(=O)N2c2ccc(F)cc2)cc1Cn1nnc2ccccc21 (stereo not given) 12.2%, Cc1ccc(NC(=O)NC(=O)CSc2nnc(-c3ccc(OC(F)F)cc3)n2N)c(C)c1 2.1%, Cc1cccc(-n2c(C)cc(/C=N\NC(=O)c3cccs3)c2C)c1 37.3%, Cc1ccc(-n2c(C)cc(C(=O)CSc3nnc4ccccn34)c2C)cc1 23.4%

inhibition, active:
Cc1nc(C)c(-c2csc(NCCc3ccccc3)n2)s1 89.8%, COc1ccc(C(=O)Nc2ccccc2C(=O)N/N=C/c2ccccc2OC)cc1 65.1%, Fc1ccc2[nH]c3c(N4CCSCC4)ncnc3c2c1 81.7%, Cc1cc2ncn(CCCCOc3ccccc3)c2cc1C 63.9%, O=C(NC(Nc1nc2ccc([N+](=O)[O-])cc2s1)(C(F)(F)F)C(F)(F)F)c1ccccc1 93.8%, CCc1nc(C)cn1S(=O)(=O)c1cc(OC)c(C)cc1C 51.2%

— PubChem BioAssay AID1497 (Sanford-Burnham Center for Chemical Genomics, 2009)
